Molecules are shown by their SMILES. Where “and” joins values, the source holds several entries; their conditions need not be identical. Equal values may be shown once. About 83,000 compounds went through this panel and 20% of them were active in at least one assay; those are over-represented in the sample as a whole.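 Plates (96-well) were seeded with cells, treated with compound at one concentration, and incubated for 48 hours before percent growth was determined.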 A number with no mark means an inactive call. Calls of active or inactive are those of the source. Rule for the calls: active = growth percent below 10; inactive = the rest.

The test system of this assay is HOP-62 NSCLC. Briefly: NCI-60 one-dose screen, 48 h (100 = growth as untreated, 0 = no growth, -100 = all killed). The conditions noted are these: 10 µM unless noted.
With `C=C[C@]1(C)C=C2CC[C@@H]3C(C)(C)C(=O)CC[C@@]3(C)[C@@H]2CC1`, the growth was 105%. For `CN(C)CC1(C)Cc2ccsc2C1O` (stereo unspecified), the growth was 105% and 108%.

In the case of `CCN(CC)/C([O-])=c1\cccc\c1=C1\N=C(c2ccccc2)N=C1[n+]1ccc(-c2ccccc2)cc1`, the growth is 97.1%. For `Cc1oc2c(Cc3ccc(NC(=O)c4ccc(Cl)cc4)cc3)ncnc2c1C(=O)NO` the value was 101%; for `COc1cc(CNC(=O)CCCC/C=C/C(C)C)ccc1O`, 89% and 104%; for `CC1=C2[C@@H](CC1)[C@]1(C)O[C@@](C(C)C)(C[C@H]1OC(=O)CO)[C@H]2OC(=O)C1CC1c1ccccc1` (stereo partly specified), 82.4%. On to `O=C1OCC2=C1C(c1cccc(C(F)(F)F)c1)c1cc3c(cc1N2CCO)CCC3` (stereo unspecified), for which the growth is 15.9%. For `COc1ccc(/C=N/C2=C(C#N)C(c3ccccc3)c3c(ccc4ccccc34)O2)cc1` (stereo unspecified) the value was 35.5%; for `O=C(CCl)N(O)c1ccc(/C=C/c2ccccc2)cc1`, 96.5%; for `N#C/C(=C\c1ccc(Br)cc1)n1nnc2c(F)cccc21`, 53.8%. Consider `O=C(/C=C/c1ccccc1)c1cccs1`, for which the growth was 98.7% and 114%. Consider `COc1ccc(Nc2nn3c(SCC(=O)c4ccc(C)cc4)nnc3s2)cc1`, for which the growth is 90.8%. For `CN(Cc1ccccc1)c1nc(Cl)c(C2CC(c3ccc4c(c3)OCO4)=NN2c2cc(Cl)cc(Cl)c2)s1` (stereo unspecified) the value was 89.2%; for `Cc1nnc(NS(=O)(=O)c2ccc(N=Nc3ccc(N)nc3N)cc2)s1`, 113%. In the case of `CC[C@H](C)[C@H](NC(=O)[C@H](CCCCN)NC(=O)[C@H](CCCCN)NC(=O)[C@@H](NC(=O)[C@@H](NC(=O)[C@@H](N)Cc1cnc[nH]1)[C@@H](C)CC)[C@@H](C)CC)C(=O)N[C@@H](CCCNC(=N)N)C(=O)N[C@H](C(=O)N[C@@H](Cc1c[nH]c2ccccc12)C(=O)N[C@@H](Cc1ccc(O)cc1)C(=O)N[C@@H](CCCNC(=N)N)C(=O)N[C@@H](CCCCN)C(=O)N[C@@H](C)C(=O)N[C@@H](Cc1c[nH]c2ccccc12)C(=O)N[C@@H](Cc1cnc[nH]1)C(=O)N[C@H](C(=O)N[C@@H](CC(C)C)C(=O)NCC(=O)N[C@@H](CCCCN)C(=O)N[C@H](C(N)=O)C(C)C)C(C)C)[C@@H](C)O` it was 35.9%. For `O=S(=O)(Nc1cc(Sc2cccc3cccnc23)c(O)c2ccccc12)c1ccc(F)cc1` the value was 44.7%; for `COc1ccc2c(c1)CCNC21C(=O)Nc2c(Br)cc(Br)cc21` (stereo unspecified), 86.1%. Consider `CCCn1nc(C(=O)N2CCCCC2)c2c1CCC(N1CCC(c3ccncc3)CC1)C2` (stereo unspecified), for which the growth is 113%. For `C=C1C(=O)O[C@@H]2[C@H]3[C@H](COC(C)=O)[C@@H](OC(C)=O)C[C@H]3C(=C)[C@@H](O)C[C@@H]12` the value was 91.7%; for `CC(=O)N1N=C(c2ccc(F)cc2)CC1c1sc(N(C)Cc2ccccc2)nc1Cl` (stereo unspecified), 91.7%. With `O=C(/C=C/c1ccc([N+](=O)[O-])cc1)c1ccccc1`, the growth was 83%. In the case of `COc1ccc(C(CC(=O)c2ccc3c(c2)OCO3)C(=O)O)cc1OC` (stereo unspecified) it was 106% and 104%. In the case of `CCN1CCN(CC(=O)Nc2nc3ccc(NCc4ccc(C)cc4)cc3s2)CC1`, the growth was 78.5%.

As to `Clc1cccc(Nc2ncnc3ccc(-c4cncc(-n5cnnn5)c4)cc23)c1`, the growth was 83%. In the case of `CCc1c2c(nc3ccc(OCc4ccc(B5OC(C)(C)C(C)(C)O5)cc4)cc13)-c1cc3c(c(=O)n1C2)COC(=O)[C@]3(O)CC` it was -4.19% (active); in that of `COc1ccc(/C=N\Nc2nc(SCC(C)C)nc(-c3ccc(OC)cc3)c2C#N)cc1`, -2.99% (active). With `COc1cc2nc3cc([N+](=O)[O-])ccc3c(NCCNCC(C)(C)O)c2cc1OC`, the growth was -23% (active). For `COc1ccc(C(=O)c2ccc(OC)c(OC)c2OC)cc1` the value was 41.7% and 25.5%; for `N=C1/C(=C2\NC3C=CC=CC3S2)C(c2ccc(Cl)cc2)C2C(=O)N(c3ccccc3)C(=S)N12` (stereo unspecified), 105%; for `CC1=CC(C)(C)NC(=S)N1c1ccc(Cl)cc1`, 108% and 102%. For the compound `Cc1nn(-c2nc(-c3cc4ccccc4oc3=O)cs2)c(C)c1N=Nc1ccccc1`, the growth was 102%.

The values above are taken from PubChem BioAssay (NCI).
